SMILES strings stand for the structures. About 2,700 (4%) of roughly 68,000 compounds showed an effect of 50% or more. The full list was thinned out, with strong results kept by preference.

The test relates to Plasmodium berghei. Briefly: Screen against P. berghei liver stage (PbLuc), transformed with Luciferase, at 2uM. In kind it is functional, HepG2. To be noted: tested at 2 uM.
Turning to `Cc1nonc1CN(C)Cc1nc(-c2ccccc2Cl)oc1C`, the INHIBITION came to 51.96%.

Regarding `CCOC[C@@H]1CC[C@H]2[C@H](CCN2C(=O)c2ccncc2F)O1`, the INHIBITION was 50.61%. Take `Cc1noc2nc(C3CCN(Cc4ccncc4)CC3)cc(C(F)F)c12`: the INHIBITION amounted to 17.51%. As for `Cc1cc(NC(=O)Cn2nc(C)c(C#N)c2N)ccc1Br`, the INHIBITION is reported as 55.86%.

Turning to `NCCc1cccc(CN2CCN(c3ccccc3)C(=O)C2)c1`, the INHIBITION came out at 22.72%. Regarding `NC(=O)C1CCCN1c1cc(N2CCc3ccccc3C2)ncn1` (stereo not given), the INHIBITION is recorded as -4.95%. For `O=C(CCc1nc(Cl)n[nH]1)N1CCC2(CCCN(CC3CCC3)C2=O)C1` (stereo not given), the INHIBITION is 57.34%. On to `Cc1nccn1C1CCCN(C(=O)c2ccnc(-n3ccnc3)c2)C1` (stereo not given), for which the INHIBITION is reported as -13.24%.

On to `CCc1ccc(CNC(=O)CCNc2ncccn2)s1`, for which the INHIBITION is on record as -18.99%. `c1ccc(CN2CCC3(CC2)Nc2ccccc2CO3)cc1`: the INHIBITION is given as 17.25%. With `Cc1nccn1-c1ccc(NC(=O)C2CCCN2Cc2c[nH]cn2)cc1` (stereo not given), the INHIBITION is given as 31.51%. With `c1cc(OCc2ccc3c(c2)OCO3)ccc1CNC1CC1`, the INHIBITION was 1.13%. In the case of `COCCOc1ccc(NC(=O)N2CCOC(C(N)=O)C2)cc1F` (stereo not given), the INHIBITION is 29.89%. To `COC(=O)[C@H]1C[C@@H](O)CCN1S(=O)(=O)c1cc(C)c(Cl)cc1C` belongs 26.51%; to `CO[C@@H]1CCN(C(=O)c2cc(C)on2)C[C@@H]1Cc1ccccc1`, 52.91%; to `CO[C@@H]1CCC[C@@H](NC(=O)C(C)(C)c2cccc(F)c2)[C@H]1O`, -21.9%.

As to `CC(C)c1n[nH]c(C(=O)Nc2ccccn2)c1Br`, the INHIBITION was 78.42%.

For the compound `CO[C@H]1CCN(C(=O)Cc2ccsc2)[C@@H]2CN(CC3CC3)C[C@H]12`, the INHIBITION was found to be 22.16%. To `Clc1ccccc1OC1CN(CC2CCOC2)C1` (stereo not given) belongs -14.36%; to `Cn1c(C2CC2)nc2c1CCN(CCOc1ccccc1C#N)C2`, -16.16%.

In the case of `O=C(c1cc(CC2(NC3CCCCC3)COC2)no1)N1CCCCC1`, the INHIBITION is given as 10.08%. `O=C(CCc1ccc(-c2ccccc2)[nH]1)N1CCCC(n2ccnc2)C1` (stereo not given): the INHIBITION worked out at -13.92%. `CC(c1ccon1)N(C)S(=O)(=O)NCc1ccccc1` (stereo not given): the INHIBITION is given as -6.7%. As for `CCCS(=O)(=O)N1CC[C@H]2O[C@@H](c3nc(C)no3)CC[C@H]21`, the INHIBITION was -71.5%. The value for `CCN1CCN(c2ccc(CNC(=O)c3cc(C)on3)cn2)CC1` was 23.24%; that for `CCOC(=O)c1ccc(N2CCN(Cc3c(C)nn(C)c3Cl)CC2)nc1` was 55.7%; that for `CNc1cc(C2CCCN2Cc2ccc(OCC(=O)O)cc2)ccn1` (stereo not given) was 29.06%. The value for `COc1ccc(OCc2noc(CN(C)C3CCS(=O)(=O)C3)n2)cc1` (stereo not given) was 57.91%. As for `Cc1nc(C)n(CC2CCCCN2CCCS(C)(=O)=O)n1` (stereo not given), the INHIBITION was -12.84%. For `CNC(=O)C1CN(c2ccnc(C)n2)CCN1Cc1ccccc1` (stereo not given), the INHIBITION stood at -10.89%. Turning to `CN(Cc1ccc(F)cc1F)Cc1cc2c(cc1Br)OCCO2`, the INHIBITION was 45.66%. For the compound `Cc1nc(CC(=O)N2CCCC2Cn2cccn2)cs1` (stereo not given), the INHIBITION is given as 34.53%. On to `Cc1n[nH]c(C2CN(CC(=O)NCCC3=CCCCC3)CCO2)n1` (stereo not given), for which the INHIBITION is 1.27%. The value for `Cc1cc(CN2CCOC(CN(C)C)C2)no1` (stereo not given) was 16.64%; that for `N#CCCNC(=O)CSc1ccc(F)cc1F` was 21.22%; that for `O=C(Cc1ccc(S(=O)(=O)C(F)F)cc1)N1CCC1` was 17.61%. For `Cc1ccoc1C1=NNC(=CN2CCn3c(C)nnc3C2)O1`, the INHIBITION is given as -9.22%. For `CS(=O)(=O)N[C@@H]1CN(Cc2ccccc2)C[C@@H]2CCCO[C@@H]21`, the INHIBITION stood at 14.39%. Take `CC(=O)NCCNC(=O)c1nc(C2CC2)n(-c2ccccc2Cl)n1`: the INHIBITION was -1.79%. The value for `Cc1cc(C)c2[nH]c(=O)c(CN3CCCC4(C3)CN(C)C(=O)O4)cc2c1` (stereo not given) was 15.08%. In the case of `Cc1ccn2c(F)c(C(=O)N3CCC4(CCC(=O)N(C)C4)CC3)nc2c1`, the INHIBITION stood at 6.81%. The value for `O=C(NCc1cnc2n1CCN(Cc1ccoc1)C2)c1ccno1` was 42.64%. `Clc1ccccc1C1(c2ccnc(-c3ccncc3)n2)CCNCC1`: the INHIBITION is listed as -14.84%. Consider `Cc1cc(N2CCCC2)c(C#N)c(C)n1`, for which the INHIBITION was -27.68%. For `O=C(CCNS(=O)(=O)c1ccc(Cl)cc1)NCc1ccoc1`, the INHIBITION was -29.08%. In the case of `N#Cc1ccc(CN2CCN(Cc3ccncc3Cl)CC2=O)cc1`, the INHIBITION was 26.27%. On to `O=C(COCC(F)(F)F)NC1CCCc2cc(OC(F)F)ccc21` (stereo not given), for which the INHIBITION is 60.52%. For the compound `Cc1noc(C)c1C(=O)NCCN1CCOCC1`, the INHIBITION amounted to 63.46%. To `COc1cc(N2CCC3(CCN(Cc4csc(C)n4)C3)CC2)ncn1` belongs 7.76%; to `Cc1ccc(CN2CCc3ncnc(-c4cccnc4)c3CC2)o1`, 18.57%.

For the origin of these results see ChEMBL document CHEMBL4513216, “Probing the Open Global Health Chemical Diversity Library for Multistage-Active Starting Points for Next-Generation Antimalarials” (ACS Infect Dis, 2020).
